Measured values: PubChem BioAssay AID1159580 (chemical genetic matrix, 2015)
Out of some 5,500 compounds screened, about 2,000 (36%) were called active. Inconclusive results (about 18%) are left out. Cut-off read from the data, not from the text of the source: active = normalized growth mostly below about 0.91 (no sharp cut-off); inconclusive = no clear call, values can overlap the other calls; inactive = mostly above about 0.92. Some of the results follow.

Assay: chemical genetic growth profiling, strain panel (AID 1159580);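 note: tested at 20 µM; growth read once vehicle control cultures reached saturation at 30 °C; 1 = growth at the plate median or of vehicle wells; lower values mean less growth of the strain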
Conditions: growth OD

Measured: normalized growth

CC(=O)NS(=O)(=O)c1ccc(N)cc1
inactive: S. cerevisiae deletion strains, locus YJR066W, strain TOR1, hits give low values 0.931 | S. cerevisiae deletion strains, locus YKL009W, strain mrt4, hits give low values 0.975 | S. cerevisiae deletion strains, locus YKL068W, hits give low values 0.989 | S. cerevisiae deletion strains, locus YKL085W, strain MDH1 (second series), hits give low values 0.982 | S. cerevisiae deletion strains, locus YKL085W, strain MDH1, hits give low values 0.982 | S. cerevisiae deletion strains, locus YKL160W, strain elf1, hits give low values 1 | S. cerevisiae deletion strains, locus YKL190W, strain CNB1, hits give low values 0.997 | S. cerevisiae deletion strains, locus YKR001C, strain vps1, hits give low values 0.975 | S. cerevisiae deletion strains, locus YKR026C, strain gcn3, hits give low values 1.01 | S. cerevisiae deletion strains, locus YKR091W, strain srl3, hits give low values 1.01 | S. cerevisiae deletion strains, locus YLL001W, strain dnm1, hits give low values 1 | S. cerevisiae deletion strains, locus YLL026W, hits give low values 1.01 | S. cerevisiae deletion strains, locus YLL041C, strain sdh2, hits give low values 1.02 | S. cerevisiae deletion strains, locus YLR027C, strain aat2, hits give low values 1.01 | S. cerevisiae deletion strains, locus YLR039C, strain RIC1, hits give low values 1 | S. cerevisiae deletion strains, locus YLR058C, strain SHM2, hits give low values 0.992 | S. cerevisiae deletion strains, locus YLR102C, strain apc9, hits give low values 0.988 | S. cerevisiae deletion strains, locus YLR113W, strain HOG1, hits give low values 0.983 | S. cerevisiae deletion strains, locus YLR221C, strain rsa3, hits give low values 1.01 | S. cerevisiae deletion strains, locus YLR258W, strain gsy2, hits give low values 1.01 | S. cerevisiae deletion strains, locus YLR262C, strain YPT6 (second series), hits give low values 1.03 | S. cerevisiae deletion strains, locus YLR262C, strain YPT6, hits give low values 1 | S. cerevisiae deletion strains, locus YLR268W, strain sec22, hits give low values 0.945 | S. cerevisiae deletion strains, locus YLR320W, strain mms22, hits give low values 1.01 | S. cerevisiae deletion strains, locus YLR330W, strain CHS5, hits give low values 0.993 | S. cerevisiae deletion strains, locus YLR342W, strain FKS1 (second series), hits give low values 0.992 | S. cerevisiae deletion strains, locus YLR342W, strain FKS1, hits give low values 1.01 | S. cerevisiae deletion strains, locus YLR357W, strain rsc2, hits give low values 1.04 | S. cerevisiae deletion strains, locus YLR370C, strain arc18, hits give low values 1.01 | S. cerevisiae deletion strains, locus YLR371W, strain rom2, hits give low values 0.98 | S. cerevisiae deletion strains, locus YLR384C, strain iki3, hits give low values 1.01 | S. cerevisiae deletion strains, locus YLR418C, strain cdc73, hits give low values 0.968 | S. cerevisiae deletion strains, locus YML016C, strain PPZ1, hits give low values 0.99 | S. cerevisiae deletion strains, locus YML032C, strain rad52, hits give low values 0.976 | S. cerevisiae deletion strains, locus YML120C, strain ndi1, hits give low values 1.01 | S. cerevisiae deletion strains, locus YML124C, strain tub3, hits give low values 0.977 | S. cerevisiae deletion strains, locus YMR058W, strain fet3, hits give low values 1.03 | S. cerevisiae deletion strains, locus YMR078C, strain ctf18, hits give low values 0.985 | S. cerevisiae deletion strains, locus YMR125W, strain sto1, hits give low values 1 | S. cerevisiae deletion strains, locus YMR129W, hits give low values 1.01 | S. cerevisiae deletion strains, locus YMR205C, strain PFK2, hits give low values 1.02 | S. cerevisiae deletion strains, locus YMR223W, strain ubp8, hits give low values 0.996 | S. cerevisiae deletion strains, locus YMR231W, strain pep5, hits give low values 1.01 | S. cerevisiae deletion strains, locus YMR307W, strain GAS1, hits give low values 0.985 | S. cerevisiae deletion strains, locus YNL067W, strain RPL9B, hits give low values 1 | S. cerevisiae deletion strains, locus YNL071W, strain lat1, hits give low values 0.999 | S. cerevisiae deletion strains, locus YNL128W, strain TEP1, hits give low values 0.978 | S. cerevisiae deletion strains, locus YNL183C, strain NPR1, hits give low values 0.951 | S. cerevisiae deletion strains, locus YNL209W, strain ssb2, hits give low values 1.03 | S. cerevisiae deletion strains, locus YNL233W, strain BNI4, hits give low values 0.993 | S. cerevisiae deletion strains, locus YNL248C, strain rpa49, hits give low values 1.03 | S. cerevisiae deletion strains, locus YNL250W, strain rad50, hits give low values 0.971 | S. cerevisiae deletion strains, locus YNL271C, strain bni1, hits give low values 0.973 | S. cerevisiae deletion strains, locus YNL298W, strain CLA4, hits give low values 0.974 | S. cerevisiae deletion strains, locus YNL307C, strain MCK1, hits give low values 0.97 | S. cerevisiae deletion strains, locus YNL322C, strain KRE1 (second series), hits give low values 0.995 | S. cerevisiae deletion strains, locus YNL322C, strain KRE1, hits give low values 0.992 | S. cerevisiae deletion strains, locus YNR049C, strain mso1, hits give low values 1.01 | S. cerevisiae deletion strains, locus YNR052C, strain pop2, hits give low values 0.977 | S. cerevisiae deletion strains, locus YOL006C, strain TOP1, hits give low values 1.02 | S. cerevisiae deletion strains, locus YOL012C, strain htz1 0.651 | S. cerevisiae deletion strains, locus YOL147C, strain pex11, hits give low values 0.985 | S. cerevisiae deletion strains, locus YOR001W, strain rrp6, hits give low values 1.02 | S. cerevisiae deletion strains, locus YOR061W, strain CKA2, hits give low values 0.989 | S. cerevisiae deletion strains, locus YOR069W, strain VPS5, hits give low values 0.984 | S. cerevisiae deletion strains, locus YOR070C, strain gyp1, hits give low values 1.02 | S. cerevisiae deletion strains, locus YOR080W, strain dia2, hits give low values 1.01 | S. cerevisiae deletion strains, locus YOR083W, strain WHI5, hits give low values 1 | S. cerevisiae deletion strains, locus YOR106W, strain vam3, hits give low values 1.02 | S. cerevisiae deletion strains, locus YOR136W, strain idh2, hits give low values 0.996 | S. cerevisiae deletion strains, locus YOR144C, strain elg1, hits give low values 0.987 | S. cerevisiae deletion strains, locus YOR184W, strain ser1, hits give low values 0.989 | S. cerevisiae deletion strains, locus YOR231W, strain MKK1, hits give low values 0.997 | S. cerevisiae deletion strains, locus YOR265W, strain rbl2, hits give low values 1.01 | S. cerevisiae deletion strains, locus YOR270C, strain vph1, hits give low values 1.04 | S. cerevisiae deletion strains, locus YOR290C, strain snf2, hits give low values 1 | S. cerevisiae deletion strains, locus YOR316C, strain cot1, hits give low values 0.982 | S. cerevisiae deletion strains, locus YPL051W, strain arl3, hits give low values 1.02 | S. cerevisiae deletion strains, locus YPL078C, strain atp4, hits give low values 1.01 | S. cerevisiae deletion strains, locus YPL106C, strain sse1, hits give low values 1.01 | S. cerevisiae deletion strains, locus YPL240C, strain hsp82, hits give low values 1.02 | S. cerevisiae deletion strains, locus YPL241C, strain CIN2, hits give low values 0.995 | S. cerevisiae deletion strains, locus YPL256C, strain CLN2, hits give low values 1 | S. cerevisiae deletion strains, locus YPR119W, strain clb2, hits give low values 0.995 | S. cerevisiae deletion strains, locus YPR141C, strain kar3, hits give low values 0.981 | S. cerevisiae deletion strains, locus YPR163C, strain tif3, hits give low values 0.982 | S. cerevisiae deletion strains, locus YPR167C, strain met16, hits give low values 0.982 | S. cerevisiae deletion strains, strain wtn01, hits give low values 0.969 | S. cerevisiae strains, strain wild type, hits give low values 1
